Data from ChEMBL document CHEMBL3988442, “University of Dundee, Small-Polar-MMV Screening Library” (2021).
Hit rate of the full screen: of about 38,000 compounds, about 1,200 (3.2%) showed an effect of 50% or more. The median lay at about -58%. Many of the other results were omitted from the sample, so strong results are more common in it than they were.

Each compound was assayed on Plasmodium falciparum (assay: Calibr Malaria Delayed Death Assay SOP). Settings: concentration 4.99e-06 (unit not given; other assays of the set use mol/L).
Type: functional, organism-based
Design: scale not given: in the data most compounds retested in dose-response had high values

SMILES	Percent Effect [%]
Cn1nc(C(=O)N2CCCC2)c(F)c1NC(=O)Cc1ccccc1	-43.72
OCC1COCCN(Cc2cc(C3CCCCC3)no2)C1 (centres undefined)	-120.4
N#Cc1cc(Cn2cnc(C3CCC3)cc2=O)ccc1F	-42.13
O=C(O)c1cc(/C=C/c2ccccc2)ncn1	-169
OCCOc1ccccc1CN1CCCC(O)(CO)C1 (centres undefined)	-48.41
COc1cccc(N2CCN(Cc3ccc4ccn(C)c4c3)CC2=O)c1	-24.12
COc1ccc(Cn2cc(C(=O)N(C)Cc3ccn[nH]3)nn2)cc1	-12.45
CCc1[nH]c2c(CNc3cncc(C(=O)N(C)C)n3)cc(C)cc2c1C	-71.53
COc1cc(CN2CCCC2c2cccc(F)c2)cc(OC)c1OC (centres undefined)	25.35
CCn1ncnc1CN1CCC(CNC(=O)c2cccc(C)c2)C1 (centres undefined)	-152.4
Cc1cc(F)ccc1CN1CCCC(O)(CN2CCCC2)C1 (centres undefined)	66.53
CCn1cc(C2=CCN(CCCOc3ccccc3)CC2)cn1	81.92
O=C(O)CC1COCCN1Cc1ccccc1-c1ccccc1 (centres undefined)	-118
CC(C)(N)C(=O)N1CCCC1c1cncc(Oc2ccccc2)n1 (centres undefined)	77.57
CN(C)CCO[C@H]1CN(C(=O)c2ccc(C#N)cc2)[C@@H]2COC[C@H]12	-51.41
CCc1cnc(N)nc1NCCCn1cc(Cl)cn1	84.03
Cc1cc(N2CCC(O)(CN(C)C)C2)c2cc3c(cc2n1)OCO3 (centres undefined)	89.44
Cc1ccc(F)c(S(=O)(=O)N2CCCC2c2ccncc2)c1 (centres undefined)	-74.84
Cc1nc(CN(C)C2CCN(Cc3nc4c(F)cccc4[nH]3)C2)no1 (centres undefined)	-2.567
COc1ccccc1C(O)Cn1cc(C(=O)NCc2ccco2)nn1 (centres undefined)	-49.33
Cn1nc2c(cc1=O)CN(Cc1nc(N)c3ccccc3n1)CC2	-169.7
CN1[C@H](Cn2cncn2)C[C@@H]2CN(Cc3ccsc3)CC[C@@H]21.O=C(O)C(F)(F)F.O=C(O)C(F)(F)F	35.13
c1ccc(Cc2noc(CN3CCCC(Cn4cncn4)C3)n2)cc1 (centres undefined)	-77.91
CC(C)(C)CN1CCCC12CCN(S(=O)(=O)c1ccccc1)C2.O=C(O)C(F)(F)F (centres undefined)	29.05
CN1CCn2c(-c3cnn(C)c3)cnc2C12CCN(CC1CC1)CC2.O=C(O)C(F)(F)F.O=C(O)C(F)(F)F.O=C(O)C(F)(F)F	-83.71

SMILES	Percent Effect [%]
CC(=O)N1CCCN(C(=O)c2cnn(C(C)(C)C)c2C)CC1	-71.74
CC(C)[C@@H](N)C(=O)NCc1cccnc1N1CCc2ccccc2C1	28.21
CCN1CCCCC1C(=O)N1CCC(OCCOC)CC1 (centres undefined)	-112.4
Cc1cc(CNC(=O)NCC(O)c2cccc(F)c2)no1 (centres undefined)	-84.11
CS(=O)(=O)NC1CC2(CCN(CC3CC3)CC2)Oc2ccccc21.O=C(O)C(F)(F)F (centres undefined)	-15.02
Fc1ccc(CN2CCC3(CC2)CCN(Cc2nccs2)CC3)cc1.O=C(O)C(F)(F)F.O=C(O)C(F)(F)F	86.13
O=C(c1ccnnc1)N1CCc2onc(Cn3cccn3)c2C1	-67.89
O=C(CCc1ccccn1)N1CCCC(N2CCNC2=O)C1 (centres undefined)	-153
Cc1oncc1C(=O)N1CCC2(CCN(Cc3cccnc3)C2=O)C1.O=C(O)C(F)(F)F (centres undefined)	-151.7
Cc1cccc(N2CCOCC3(C2)CN(c2ccccc2)C(=O)CO3)n1.O=C(O)C(F)(F)F (centres undefined)	-64.15
Cc1n[nH]c(C)c1-c1cc(-c2ccc[nH]2)nc(N)c1C#N	-191.7
CN(Cc1ccncn1)C(=O)C1(Oc2ccc(Cl)cc2)CCNCC1	-76.49
Cc1cc(NC(=O)C2CN(Cc3ccccc3)CCO2)ccn1 (centres undefined)	-48
CN(C)CCN(Cc1cccnc1)C(=O)c1ccn(-c2ccccc2)n1	87.52
Cn1cc(C(=O)CC2CCCN2C(=O)c2c[nH]c3ccccc23)cn1 (centres undefined)	4.786
Cn1cc(CN2CCn3cc(Cn4cccn4)nc3C2)cn1.O=C(O)C(F)(F)F	-116.7
CCOCC(O)CN1CCN(C(=O)c2ccccc2Cl)CC1 (centres undefined)	-98.46
Cc1cnc(C(=O)N(CCN(C)C)Cc2ccc(Cl)cc2)cn1	-38.51
COc1c(C)cnc(CN(C)C2CCOC3(CCOCC3)C2)c1C (centres undefined)	-5.784
CC(C)NC(=O)[C@@H]1C[C@H]2NCC[C@H]2O1.Cl	-114.2
Cc1cncc(C(=O)N[C@@H]2CC[C@@H](N3CCOCC3)[C@@H]2O)c1	-132.2
COCC1CN(CCOc2ccc(Cl)cc2)Cc2c1cnn2C.O=C(O)C(F)(F)F.O=C(O)C(F)(F)F (centres undefined)	-4.236
O=C(CCNCc1cccc(O)c1)N1CCc2sccc2C1	50.25
CSc1ccc(-c2nc(CN3CCC(CN)C3)c(C)o2)cc1 (centres undefined)	88.32
CCCNC(=O)CCNc1cncc(-n2nc(C)cc2C)n1	-96.17

SMILES	Percent Effect [%]
COc1ccc(CNC(C)c2ccccc2Cl)c(OC)c1OC.Cl (centres undefined)	74.88
CSc1ccc(-c2nc(CN3C[C@@H](C)NC[C@@H]3C)c(C)o2)cc1	-63.77
CC(C#N)CSc1ccccc1NCC(=O)NC1CCCCC1 (centres undefined)	-62.9
Cc1cnn(C2CCCN(C(=O)c3ccc(-n4ccnc4)cc3)C2)c1 (centres undefined)	-131.1
CN(Cc1ccco1)C[C@H]1OC[C@@H]2CCN(Cc3cccnc3)C[C@@H]21.O=C(O)C(F)(F)F.O=C(O)C(F)(F)F.O=C(O)C(F)(F)F	-41.37
COCCN1CC2(CCCN(c3ncc(Cl)cc3F)C2)CCC1=O (centres undefined)	-14.43
CCCc1cncnc1N1CCC2(CCC(=O)N(C3CCCC3)C2)CC1	27.32
CCN1CCN(CC(O)c2cc(Cl)ccc2Cl)CC1 (centres undefined)	76.72
COCCO[C@H]1CCN(Cc2ccoc2)[C@H]1Cc1cccnc1	-10.51
CS(=O)(=O)N1CCC2(CCN(Cc3nccs3)CC2)CC1.O=C(O)C(F)(F)F	-92.74
Cc1ccc(C(=O)N2CCN(c3ccnc4ccsc34)CC2)o1	5.694
COc1ccc(CN2C[C@@H]3COC[C@@H](CC(=O)N4CCCC4)[C@@H]3C2)cc1.O=C(O)C(F)(F)F	-28.59
Cc1ccnn1CCN1CCCC2(CCC(=O)N(C3CCCC3)C2)C1 (centres undefined)	-99.39
COC(=O)c1cccc(C(=O)N2CCN(c3ccc(Cl)cc3)CC2)n1	-128.8
Cc1ccc(C(F)(F)F)cc1NC(=O)C1CCCN1 (centres undefined)	-141.5
O=S(=O)(CC1CCCCO1)Nc1c(F)cccc1-n1cccn1 (centres undefined)	-6.246
Cn1ncnc1CNC(=O)N(CCCO)C1CCc2ccccc21 (centres undefined)	-16.9
Cc1nc(C)n(CC2CCCN2Cc2ccn(-c3ccccc3)n2)n1 (centres undefined)	-118.1
O=C(C[C@@H]1COC[C@H]2CN(Cc3cccnc3)C[C@@H]12)N1CCCC1.O=C(O)C(F)(F)F.O=C(O)C(F)(F)F	-138.8
Cc1cc(C(=O)N2CCn3cc(CN4CCCC4)nc3C2)no1	-104.3
CC(C)(C)CNCC1(O)CCCN(Cc2ccccc2F)C1=O (centres undefined)	83.8
CN(Cc1noc(C2CC2)n1)C1CCN(CCc2cccs2)C1 (centres undefined)	-58.32
Cc1cc(CNC(=O)NCC(O)c2cccc(C(F)(F)F)c2)no1 (centres undefined)	-35.43
CCC(O)CN1CCN(C(=O)c2cccc3c2OCC(=O)N3)CC1 (centres undefined)	-136.7
c1cnc(NCc2noc3c2CN(c2cnccn2)CC3)nc1	-103.6

SMILES	Percent Effect [%]
CC(C)N(C)Cc1cn2c(n1)CN(C(=O)c1ccc[nH]1)CC2	-50.23
Cl.Cl.Fc1ccc2c(c1)C1(CCNCC1)CC2NC1CC1 (centres undefined)	82.19
CCN(Cc1csc(C)n1)c1cccc(CO)c1	-39.75
N#CCCN(C(=O)CN1CCCC1C1CCCCC1)c1ccccc1 (centres undefined)	50.3
CCOc1cc(C(=O)n2cc(C)cn2)cc(OCC)c1OCC	-156.8
O=C(O)C(F)(F)F.c1ccc(NC[C@@H]2CCC[C@@H]3CN(Cc4nccs4)C[C@@H]32)nc1	55.03
COCC1CC2(CCN(Cc3nccs3)CC2)CN1Cc1ccccn1.O=C(O)C(F)(F)F.O=C(O)C(F)(F)F.O=C(O)C(F)(F)F (centres undefined)	-3.583
O=C(NCC1CC1)C1CCC2(CCN(C(=O)c3ccccn3)CC2)O1.O=C(O)C(F)(F)F (centres undefined)	-137.4
CN(C)CCn1c2c(ccc1=O)CC(NC(=O)c1cnccn1)CC2.O=C(O)C(F)(F)F (centres undefined)	-12.74
Cc1nc2ccccc2nc1CN1CCOC(Cn2cccn2)C1 (centres undefined)	-57.9
CCCC1CCCN(Cc2csc(-c3cnn(C)c3)n2)CC1 (centres undefined)	52.75
Cn1cc(C2=CCN(CCCOc3ccc(C(N)=O)cc3)CC2)cn1	-65.42
Cc1cc(C)n(-c2cccc(C(=O)Nc3n[nH]c(C4CCCO4)n3)c2)n1 (centres undefined)	-55.68
Nc1cccnc1N1CCC(O)CC1	-81.29
CC[C@H]1CN2CC[C@H]1C[C@@H]2CNC(=O)c1ccco1	-30.73
Cc1nccn1C1CCCN(C(=O)c2cccc3c2OCO3)C1 (centres undefined)	-58.82
COc1cccc(CN2CC[C@H](c3nnc(C)o3)C2)c1	-103.2
O=C(CCN1CCc2[nH]nc(C(F)(F)F)c2C1)Nc1ccccc1	-17.85
Cc1cnc(N2C(=O)CSC2c2cccs2)s1 (centres undefined)	-26.83
O=C1CC(c2ccc(F)cc2)c2cnn(C3CCCC3)c2N1 (centres undefined)	-115.7
CC(NCc1ccncc1)c1cc2c(cc1Br)OCCO2 (centres undefined)	7.247
CCOc1ncccc1CNS(=O)(=O)c1ccc2c(c1)CCO2	-29.02
CCC[C@H]1CN(Cc2cscn2)C[C@@H]1NC(=O)C1(COC)CCC1	-24.11
CCn1cc(C(=O)NCc2cccnc2N(C)Cc2ccccc2)cn1	-74.6
